Measurements as given in PMC11062922 (Nature Chemical Biology, 2023).
Where two headings read alike, the source gives them in different places.

Tests used:
Design in all cases: species or system human, MV4-11 + K-562 + COLO205 + SK-N-BE2 + OVCAR-8
ADCK3 = conditions: read-out: apparent Kd; compound concentrations: 100 nM and 1000 nM (sheet 'Samples'), CATDS: 0.16598723814203101; n = 1
ACVR2B = conditions: read-out: apparent Kd, compound concentrations: 100 nM and 1000 nM (sheet 'Samples'), n = 1
MAPK11 = conditions: read-out: apparent Kd, compound concentrations: 100 nM and 1000 nM (sheet 'Samples'), n = 1
RIOK2 = conditions: read-out: apparent Kd, compound concentrations: 100 nM and 1000 nM (sheet 'Samples'), n = 1
SYK = conditions: read-out: apparent Kd, compound concentrations: 100 nM and 1000 nM (sheet 'Samples'), n = 1
TAOK1 = conditions: read-out: apparent Kd, compound concentrations: 100 nM and 1000 nM (sheet 'Samples'), n = 1
BMPR1A = conditions: read-out: apparent Kd, n = 1
NUAK1 = conditions: read-out: apparent Kd, compound concentrations: 100 nM and 1000 nM (sheet 'Samples'), n = 1
TGFBR2 = conditions: read-out: apparent Kd, n = 1
CDKL5 = conditions: read-out: apparent Kd, compound concentrations: 100 nM and 1000 nM (sheet 'Samples'), n = 1
EPHA2 = conditions: read-out: apparent Kd, n = 1
MAP4K5 = conditions: read-out: apparent Kd, n = 1
EPHA4 = conditions: read-out: apparent Kd, n = 1
EPHB2 = conditions: read-out: apparent Kd, n = 1
EPHB4 = conditions: read-out: apparent Kd, n = 1
TNK2 = conditions: read-out: apparent Kd, n = 1
GSK3B = conditions: read-out: apparent Kd; compound concentrations: 100 nM and 1000 nM (sheet 'Samples'), CATDS: 1.6634751009670601E-2; n = 1
PLK4 = conditions: read-out: apparent Kd; compound concentrations: 100 nM and 1000 nM (sheet 'Samples'), CATDS: 1.60355035004788E-2; n = 1
[1] = compound concentrations:100 nM and 1000 nM (sheet 'Samples')

In the case of COc1ccc(-n2cnc3c(N)ncnc32)cc1 [SKF-97236], the potency estimated from few doses (ADCK3) is reported as 0.922 µM.
Compound COc1ccc(Nc2nccc(N3CCC(NC(=O)Nc4ccc5c(c4)OCO5)C3)n2)cc1 (centres unmarked) [GSK1379745A] has a potency estimated from few doses (ACVR2B; CATDS: 4.7768277435408998E-2) of 1.05 µM, a potency estimated from few doses (MAPK11; CATDS: 3.6090086264463E-2) of 1.9 µM and a potency estimated from few doses (RIOK2; CATDS: 4.3222091528321002E-2) of 1.28 µM. It also gave a potency estimated from few doses (SYK; CATDS: 3.71249657659821E-2) of 1.78 µM and a potency estimated from few doses (TAOK1; CATDS: 4.1153987901417902E-2) of 1.41 µM.
Work on NC(=O)c1cccc(Nc2nccc(Nc3cccc4[nH]ncc34)n2)c1 [GW782612X] yielded a potency estimated from few doses (ACVR2B; CATDS: 0.173302967359416) of 0.0524 µM, a potency estimated from few doses (BMPR1A; compound concentrations: 100 nM and 1000 nM (sheet 'Samples'), CATDS: 3.8772747112030999E-2) of 1.09 µM and a potency estimated from few doses (NUAK1; CATDS: 5.2412926017760202E-2) of 0.475 µM. For the same compound, the potency estimated from few doses (TGFBR2; compound concentrations: 100 nM and 1000 nM (sheet 'Samples'), CATDS: 0.37560252723777299) was 0.017 µM.
In the case of O=C1N=C(NCC(CO)c2ccccc2)S/C1=C\c1ccc2ncccc2c1 (centres unmarked) [RO4582641-000], the potency estimated from few doses (CDKL5; CATDS: 6.3730815830875698E-2) is reported as 1.51 µM.
COc1cc(Nc2ccnc3cc(-c4ccncc4)ccc23)cc(OC)c1OC.Cl [GW494610A] was tested, and the potency estimated from few doses (BMPR1A; compound concentrations: 100 nM and 1000 nM (sheet 'Samples'), CATDS: 3.04170421320503E-2) was 0.486 µM, the potency estimated from few doses (EPHA2; compound concentrations: 100 nM and 1000 nM (sheet 'Samples'), CATDS: 2.8855283068255098E-2) was 0.577 µM and the potency estimated from few doses (MAP4K5; compound concentrations: 100 nM and 1000 nM (sheet 'Samples'), CATDS: 2.1260288667502202E-2) was 2.03 µM. For the same compound, the potency estimated from few doses (MAPK11; CATDS: 2.2230478875047501E-2) was 1.61 µM.
With CS(=O)(=O)CCNCc1ccc(-c2ccc3ncnc(Nc4ccc(OCc5cccc(F)c5)c(C(F)(F)F)c4)c3c2)o1 [GW576484X] the potency estimated from few doses (RIOK2; CATDS: 5.8358702635658101E-2) was 1.41 µM and the potency estimated from few doses (TAOK1; CATDS: 9.5612553502410894E-2) was 0.618 µM.
With Cl.Oc1cccc(Nc2ccnc3cc(-c4ccncc4)ccc23)c1 [GW494601A] the potency estimated from few doses (ACVR2B; CATDS: 0.269416694406998) was 0.00216 µM, the potency estimated from few doses (BMPR1A; compound concentrations: 100 nM and 1000 nM (sheet 'Samples'), CATDS: 2.7920432625818298E-2) was 0.313 µM and the potency estimated from few doses (EPHA2; compound concentrations: 100 nM and 1000 nM (sheet 'Samples'), CATDS: 2.3824924917130601E-2) was 0.6 µM. The potency estimated from few doses (EPHA4; compound concentrations: 100 nM and 1000 nM (sheet 'Samples'), CATDS: 3.3294473343985699E-2) was 0.165 µM, the potency estimated from few doses (EPHB2; compound concentrations: 100 nM and 1000 nM (sheet 'Samples'), CATDS: 2.64855925277621E-2) was 0.385 µM and the potency estimated from few doses (EPHB4; compound concentrations: 100 nM and 1000 nM (sheet 'Samples'), CATDS: 3.7673587952975797E-2) was 0.11 µM. For the same compound, the potency estimated from few doses (TGFBR2; compound concentrations: 100 nM and 1000 nM (sheet 'Samples'), CATDS: 0.14921911016535599) was 0.00506 µM.
For Cc1cccc(Nc2nc(NCCN)ncc2C(N)=O)c1 [GSK1292139B], the potency estimated from few doses (NUAK1; CATDS: 0.100745572773025) was 0.611 µM and the potency estimated from few doses (SYK; CATDS: 7.0539324655896005E-2) was 1.5 µM.
Work on CCN(CC)CCOc1ccc(Nc2ncc3cc(-c4c(Cl)cccc4Cl)c(=O)n(C)c3n2)cc1 [SB-601273] yielded a potency estimated from few doses (BMPR1A; [1]) of 0.538 µM, a potency estimated from few doses (EPHA2; [1]) of 0.0303 µM and a potency estimated from few doses (EPHA4; [1]) of 0.162 µM. It also gave a potency estimated from few doses (EPHB2; [1]) of 0.108 µM, a potency estimated from few doses (EPHB4; [1]) of 0.0302 µM and a potency estimated from few doses (MAP4K5; [1]) of 2.36 µM. For the same compound, the potency estimated from few doses (TGFBR2; [1]) was 1.26 µM and the potency estimated from few doses (TNK2; [1]) was 0.0873 µM.
Work on O=C1N=C(NCc2cccs2)SC1Cc1ccc2ncccc2c1 (centres unmarked) [RO4629078-000] yielded a potency estimated from few doses (CDKL5; CATDS: 6.9445234986253998E-3) of 2.32 µM, a potency estimated from few doses (EPHA2; compound concentrations: 100 nM and 1000 nM (sheet 'Samples'), CATDS: 1.36009605508639E-2) of 0.342 µM and a potency estimated from few doses (EPHA4; compound concentrations: 100 nM and 1000 nM (sheet 'Samples'), CATDS: 1.66325304555619E-2) of 0.238 µM. The potency estimated from few doses (EPHB2; compound concentrations: 100 nM and 1000 nM (sheet 'Samples'), CATDS: 1.9892167159836899E-2) was 0.178 µM, the potency estimated from few doses (EPHB4; compound concentrations: 100 nM and 1000 nM (sheet 'Samples'), CATDS: 2.1087498416613601E-2) was 0.162 µM and the potency estimated from few doses (GSK3B) was 0.238 µM. It also gave a potency estimated from few doses (NUAK1; CATDS: 9.4682639487438207E-3) of 0.771 µM, a potency estimated from few doses (PLK4) of 0.254 µM and a potency estimated from few doses (TAOK1; CATDS: 7.4050083824812101E-3) of 1.73 µM. The potency estimated from few doses (TNK2; compound concentrations: 100 nM and 1000 nM (sheet 'Samples'), CATDS: 1.95530569334194E-2) was 0.183 µM.
